Drawing on PubChem BioAssay (NCATS), this text covers Potency and outcome for 32 compounds.

Assay [1] has as its target Rap guanine nucleotide exchange factor 3 (Homo sapiens) (UniProt O95398). Description: Confirmatory qHTS for agonist of cAMP-regulated guanine nucleotide exchange factor 3 (EPAC1) (AID 1645881).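 Further: EPAC1 catalysed release of BODIPY-GDP from Rap1B seen as fluorescence loss; nearly all actives have a fitted effect of over 75% in size.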 For orientation: In qHTS, concentration-response curves come from the screen itself.
For assay [2], the target named is Rap guanine nucleotide exchange factor 4 (Homo sapiens) (UniProt Q8WZA2). Description: Confirmatory qHTS for agonist of cAMP-regulated guanine nucleotide exchange factor 4 (EPAC2) (AID 1645884). Further: nearly all actives have a fitted effect of over 65% in size.
Rap guanine nucleotide exchange factor 4 (Homo sapiens), sequence (Q8WZA2 whole entry, looked up): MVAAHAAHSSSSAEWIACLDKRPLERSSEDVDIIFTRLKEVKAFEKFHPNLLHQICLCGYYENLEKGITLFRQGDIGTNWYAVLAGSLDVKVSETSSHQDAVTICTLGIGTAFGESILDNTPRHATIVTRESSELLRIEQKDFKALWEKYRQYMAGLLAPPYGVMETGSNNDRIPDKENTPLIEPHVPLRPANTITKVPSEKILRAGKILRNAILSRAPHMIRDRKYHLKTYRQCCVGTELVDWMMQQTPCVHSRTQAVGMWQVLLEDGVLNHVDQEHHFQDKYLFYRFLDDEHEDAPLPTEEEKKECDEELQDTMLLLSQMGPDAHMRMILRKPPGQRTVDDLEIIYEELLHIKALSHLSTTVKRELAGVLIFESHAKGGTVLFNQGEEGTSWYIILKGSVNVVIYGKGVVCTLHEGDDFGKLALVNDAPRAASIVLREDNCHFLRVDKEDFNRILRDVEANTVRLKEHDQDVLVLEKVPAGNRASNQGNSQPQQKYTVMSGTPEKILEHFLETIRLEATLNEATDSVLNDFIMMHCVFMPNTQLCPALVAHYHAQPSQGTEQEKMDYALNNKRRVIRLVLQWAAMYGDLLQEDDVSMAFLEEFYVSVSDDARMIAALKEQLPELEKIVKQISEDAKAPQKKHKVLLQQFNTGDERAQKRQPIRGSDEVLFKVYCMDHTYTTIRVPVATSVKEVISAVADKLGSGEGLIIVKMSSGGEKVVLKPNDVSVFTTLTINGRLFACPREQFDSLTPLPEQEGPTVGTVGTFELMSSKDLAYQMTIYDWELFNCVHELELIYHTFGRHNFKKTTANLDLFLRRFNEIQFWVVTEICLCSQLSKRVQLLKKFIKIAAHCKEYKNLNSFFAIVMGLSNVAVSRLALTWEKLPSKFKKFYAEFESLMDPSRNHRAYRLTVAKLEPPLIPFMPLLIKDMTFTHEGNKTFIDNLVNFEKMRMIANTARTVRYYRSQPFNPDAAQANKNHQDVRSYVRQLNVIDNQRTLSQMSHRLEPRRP
Assay [3] has as its target Rap guanine nucleotide exchange factor 3 (Homo sapiens) (UniProt O95398). Description: Counterscreen qHTS for agonist of cAMP-regulated guanine nucleotide exchange factor 3 (EPAC1) (AID 1645889). Further: nearly all actives have a fitted effect of over 40% in size. In short, it runs like this: (§1)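 Measured: fluorescence of BODIPY-GDP bound to Rap1B, which falls as exchange proceeds. Conditions include 50 uM competing GDP, 5 and 30 min reads, and a later cAMP challenge for antagonist detection.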
On the technique in general: Counterscreens check selectivity or assay interference.

Assay [4] has as its target Rap guanine nucleotide exchange factor 4 (Homo sapiens) (UniProt Q8WZA2). Put plainly: Confirmatory qHTS for antagonist of cAMP-regulated guanine nucleotide exchange factor 4 (EPAC2) (AID 1645885). Further: nearly all actives have a fitted effect of over 25% in size. Further: potency means the concentration at half of the fitted maximal effect.
In assay [5] the target is Rap guanine nucleotide exchange factor 3 (Homo sapiens) (UniProt O95398). Description: Counterscreen qHTS for antagonist of cAMP-regulated guanine nucleotide exchange factor 3 (EPAC1) (AID 1645888).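 Further: fluorescence loss as bound BODIPY-GDP is released from Rap1B.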 In short, it runs like this: as §1
Rap guanine nucleotide exchange factor 3 (Homo sapiens), sequence (O95398 whole entry, looked up): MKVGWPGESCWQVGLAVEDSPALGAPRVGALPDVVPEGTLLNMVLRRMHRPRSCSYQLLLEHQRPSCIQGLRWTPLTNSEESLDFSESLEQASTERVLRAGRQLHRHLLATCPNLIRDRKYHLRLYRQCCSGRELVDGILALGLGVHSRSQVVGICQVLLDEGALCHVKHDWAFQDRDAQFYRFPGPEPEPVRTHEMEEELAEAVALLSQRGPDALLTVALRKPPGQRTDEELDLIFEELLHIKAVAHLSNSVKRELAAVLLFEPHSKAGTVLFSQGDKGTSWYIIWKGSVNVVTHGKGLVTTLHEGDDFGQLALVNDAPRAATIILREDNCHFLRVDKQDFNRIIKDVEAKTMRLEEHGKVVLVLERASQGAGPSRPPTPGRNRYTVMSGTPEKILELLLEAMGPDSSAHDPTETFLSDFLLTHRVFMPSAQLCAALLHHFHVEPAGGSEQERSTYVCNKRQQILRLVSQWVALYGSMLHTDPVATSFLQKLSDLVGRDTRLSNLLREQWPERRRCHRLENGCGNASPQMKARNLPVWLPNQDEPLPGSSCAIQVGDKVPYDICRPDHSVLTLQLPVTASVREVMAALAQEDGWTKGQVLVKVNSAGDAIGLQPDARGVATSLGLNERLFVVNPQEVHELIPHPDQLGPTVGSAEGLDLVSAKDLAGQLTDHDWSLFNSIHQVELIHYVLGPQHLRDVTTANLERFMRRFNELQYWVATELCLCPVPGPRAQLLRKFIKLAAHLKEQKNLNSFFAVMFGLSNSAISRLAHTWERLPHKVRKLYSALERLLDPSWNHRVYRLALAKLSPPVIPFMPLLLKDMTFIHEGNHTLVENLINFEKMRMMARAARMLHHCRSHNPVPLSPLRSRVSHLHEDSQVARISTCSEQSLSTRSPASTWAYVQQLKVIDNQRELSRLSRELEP
For assay [6], the target named is Cytochrome P450 3A4 (Homo sapiens) (UniProt P08684). Put plainly: qHTS Assay for Inhibitors and Substrates of Cytochrome P450 3A4 (AID 884). Further: potency means the concentration at half of the fitted maximal effect; nearly all actives have a fitted effect of over 50% in size. In short, it runs like this:
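20 nM human CYP3A4 with 25 uM Luciferin-PPXE (at KM) in 200 mM KPO4, preincubated 10 min with compound; NADPH regeneration started a 60 min RT reaction. Luciferin detected by luminescence, normalized to 57 uM ketoconazole as full inhibition.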

The target is the same in assay [7]. Description: qHTS Assay for Activators of Cytochrome P450 3A4 (AID 885). Further: nearly all actives have a fitted effect of over 65% in size. The method, boiled down: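 Quantitative HTS format: compounds preincubated with 20nM human CYP3A4 and Luciferin-PPXE substrate at KM, reaction started by NADPH regeneration, stopped after 60 min, luciferase luminescence read 20 min later.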
A short description of assay [8]: Confirmation and Secondary Assay for Modulators of Hemoglobin Beta Chain Splicing at IVS2 654 locus (AID 910).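 Further: per-well total GFP intensity by laser scanning cytometry after 2-day treatment.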 In short, it runs like this:
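HeLa cells stably carrying EGFP interrupted by mutant beta-globin IVS2-654 intron (CMV-driven) were treated with compound for 2 days at 37C; corrected splicing was scored as total peak GFP intensity per well (488 nm excitation, 500-520 nm emission).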

Assay [9] is described as follows: Confirmation and Secondary Assay for Modulators of Hemoglobin Beta Chain Splicing at IVS2 705 locus (AID 930).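 Further: HeLa cells stably expressing the EGFP-705 splicing reporter; GFP fluorescence per well restored by corrected splicing of the IVS2-705 intron in EGFP; series mostly up to about 46 µM.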 In short, it runs like this: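 Splice-correction reporter: EGFP cDNA split by beta-globin intron 2 bearing the 705 mutation, stably in HeLa. Compound incubation 2 days, 37C; fluorescent objects 5-250 µm summed per well.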

A number with no mark means an inactive call. Inconclusive results are not listed. Calls of active or inactive are those of the source. The call rests on the fitted dose curve; in most records, active means well fitted curve in the direction sought with a large enough effect; inconclusive means small, poorly fitted or top-dose-only effect, or another doubt; inactive means no such curve, though single readings can be large; an effect the other way counts as inactive or inconclusive.

Cytochrome P450 3A4 (Homo sapiens), sequence (P08684 whole entry, looked up): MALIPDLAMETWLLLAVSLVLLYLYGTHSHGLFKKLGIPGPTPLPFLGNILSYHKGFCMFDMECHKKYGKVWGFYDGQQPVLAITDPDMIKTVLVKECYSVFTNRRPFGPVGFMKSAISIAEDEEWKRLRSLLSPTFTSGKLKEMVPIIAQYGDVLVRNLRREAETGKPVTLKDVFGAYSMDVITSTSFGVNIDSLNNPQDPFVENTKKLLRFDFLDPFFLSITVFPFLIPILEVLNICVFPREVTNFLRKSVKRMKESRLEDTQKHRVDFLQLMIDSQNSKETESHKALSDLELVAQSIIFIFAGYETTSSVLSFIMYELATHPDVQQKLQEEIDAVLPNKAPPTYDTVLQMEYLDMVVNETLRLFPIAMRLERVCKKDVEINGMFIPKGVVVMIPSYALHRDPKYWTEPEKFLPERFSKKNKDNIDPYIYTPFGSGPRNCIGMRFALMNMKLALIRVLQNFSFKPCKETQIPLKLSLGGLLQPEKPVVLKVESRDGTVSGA

For the compound `O=C(NC1CCCCC1)C(c1ccc(C(F)(F)F)cc1)n1c(=O)c(-c2ccco2)nc2ccccc21` (centres undefined), the Potency entry in assay [1], in assay [2] and in [3] was “inactive” each time.
Take `COc1cccc2cc(/C(=N/O)c3ccccc3)oc12`: the Potency result in assay [1], in [4] and in assay [5] was “inactive” throughout.
`O=c1[nH]c(Nc2ccc(F)cc2)cc2ccccc12`: the Potency result in assay [1], in assay [4] and in assay [5] was “inactive” each time.
On to `C#Cc1ccc([C@H]2C=C(C(=O)NCc3ccccc3)O[C@@H](OCC)[C@@H]2CCCO)cc1`, for which the Potency result in assay [1] and in [5] was “inactive” in each case. Moreover, in assay [4], the Potency is 37.9 µM (active).
Regarding `Cc1cc(C)c2c(CN3CCCC3)cc(=O)oc2c1`, the Potency entry in [1], in assay [4] and in assay [5] was “inactive” in each case.
Turning to `Cc1cc[n+](-c2[nH]c(=O)sc2/C=N/N=C(\[O-])c2ccccc2)cc1`, the Potency entry in [1] and in assay [4] was “inactive” in each case.
With `Cc1nc2ccccc2c2oc(C(=O)Nc3ccc4c(c3)OCCO4)cc12`, the Potency entry in assay [1], in [4] and in assay [5] was “inactive” in each case.
As to `O=C1CN(C(=O)c2c(F)cccc2Cl)C(c2ccc(F)cc2)c2cc(Br)ccc2N1` (centres undefined), the Potency result in assay [1] and in assay [4] was “inactive” each time.
`O=C(Nc1cccc(S(=O)(=O)NCc2ccco2)c1)c1cc(-c2ccccc2)nc2ccccc12`: the Potency result in assay [1], in assay [4] and in assay [5] was “inactive” throughout.
Regarding `COc1ccc(CNc2ncnc3onc(-c4ccc(F)cc4)c23)cc1`, the Potency entry in [1], in assay [4] and in assay [5] was “inactive” in each case.
As for `O=C(Nc1ccc(-c2cn3ccccc3n2)cc1)c1cccs1`, the Potency result in assay [1], in [4] and in assay [5] was “inactive” in each case.
Take `CCN(C(=O)c1sc2cc(OC)ccc2c1Cl)c1ccccc1`: the Potency entry in assay [1], in [4] and in assay [5] was “inactive” throughout.
Regarding `Cc1ccccc1C1(O)c2ccccc2-c2ccccc21`, the Potency entry in assay [1], in [4] and in [5] was “inactive” throughout.
Turning to `CC(=O)Nc1ccc(Nc2nnc(-c3ccc(O)cc3)c3ccccc23)cc1`, the Potency entry in assay [1], in assay [4] and in assay [5] was “inactive” each time.
`O=C(CSc1nc2ccccc2o1)N/N=C/c1ccc(O)c(O)c1`: the Potency result in assay [1], in assay [4] and in assay [5] was “inactive” in each case.
As for `CSc1ccc(S(=O)(=O)NCC(=O)OCC(=O)N(C)Cc2ccccc2)cc1[N+](=O)[O-]`, the Potency result in assay [1] and in assay [4] was “inactive” in each case.
Regarding `Cc1ccc(C)c(Oc2nc3c(c(=O)n(C)c(=O)n3C)n2Cc2ccccc2)c1`, the Potency result in assay [1], in assay [4] and in [5] was “inactive” in each case.
With `CCOc1ccccc1C(=O)N1CCc2cc(OC)c(OC)cc2C1COc1ccc(OC)cc1` (centres undefined), the Potency entry in assay [1], in assay [4] and in assay [5] was “inactive” in each case.
With `COc1ccc(-c2ccc(C(=O)NC(C)C)c3occc23)c(C)c1`, the Potency entry in assay [1], in assay [4] and in assay [5] was “inactive” throughout.
For `CCOC(=O)Nc1cc2c(c(N)n1)N=C(c1ccccc1)CN2`, the Potency result in assay [1], in assay [4] and in assay [5] was “inactive” throughout.
Take `COc1cccc(-c2nc(N3CCN(c4ccccc4)CC3)c3ccccc3n2)c1O`: the Potency entry in assay [1], in assay [4] and in [5] was “inactive” in each case.
With `COc1ccc(Cl)cc1NC(=O)COC(=O)c1cc(NS(=O)(=O)c2cccs2)ccc1O`, the Potency entry in assay [1], in assay [4] and in [5] was “inactive” throughout.
With `O=[N+]([O-])c1cccc(S(=O)(=O)Nc2cccc(-c3ccc(N4CCCC4)nn3)c2)c1`, the Potency result in [1] and in assay [5] was “inactive” each time. For the same compound, the outcome in assay [4] was “inactive [at 12.7 µM]”.
As to `COc1cc(NC(=O)CCNC(=O)Cn2ccc3ccccc3c2=O)cc(OC)c1OC`, the Potency result in assay [1], in assay [4] and in [5] was “inactive” each time.
On to `O=c1c2ccccc2c(C=Nc2ccc(O)cc2)c(O)n1-c1nccs1`, for which the Potency entry in assay [1] and in assay [4] was “inactive” in each case.
Take `Cc1ccccc1SCC(=O)Nc1cc(C(F)(F)F)ccc1N1CCOCC1`: the Potency result in assay [1] and in assay [5] was “inactive” in each case. For the same compound, in assay [4], the Potency is 2.39 µM (active).
Take `COc1ccccc1CN(C)C(=O)C(c1ccccc1)c1ccccc1`: the Potency entry in assay [1], in assay [4] and in [5] was “inactive” in each case.
Consider `O=C(c1ccccc1Cc1ccccc1)N1CCN(S(=O)(=O)c2ccccc2Br)CC1`, for which the Potency result in assay [1], in [4] and in [5] was “inactive” each time.
Take `COc1ccc(C(=O)NCCn2cc(SCc3cccc(F)c3)c3ccccc32)cc1OC`: the Potency result in [1], in assay [4] and in assay [5] was “inactive” each time.
Regarding `Nc1nc(CSc2ccc(Cl)cc2)nc(N2CCCCC2)n1`, the Potency result in assay [1], in [4] and in [5] was “inactive” each time.
Regarding `Cc1ccc(C)c(CN2C(=O)C(O)(c3c[nH]c4ccccc34)c3ccccc32)c1` (centres undefined), the Potency entry in assay [1] was “inactive”. Also, the outcome in [4] is “inactive [at 12.7 µM]”.
As to `COc1ccc2c(c1)OCC(Cc1ccc(OC)c(OC)c1)C2=O` (centres undefined), in [6], the Potency is 15.8 µM (active). For the same compound, the result in assay [7] was inactive. For the same compound, the Potency result in assay [8], in assay [9], in assay [1] and in assay [2] was “inactive” each time.
